Data as given in PubChem BioAssay.
Unmarked numbers belong to inactive results. The rule behind the calls is not given here.

Experiments:
[1] = target: Botulinum neurotoxin type A (Clostridium botulinum) (UniProt P0DPI0); assay: BoNT/A light chain protease inhibitors, biochemical, multiplex microsphere flow cytometry, validation set (AID 588460); settings: at 10 µM, stronger effect = higher value
[2] = target: Lethal factor (Bacillus anthracis) (UniProt P15917); assay: Lethal factor protease inhibitors, Bacillus anthracis, multiplex microsphere cleavage assay, validation set (AID 588461); settings: flow cytometry, at 10 µM, stronger effect = higher value
Sequence of Lethal factor (Bacillus anthracis) (P15917 whole entry, looked up): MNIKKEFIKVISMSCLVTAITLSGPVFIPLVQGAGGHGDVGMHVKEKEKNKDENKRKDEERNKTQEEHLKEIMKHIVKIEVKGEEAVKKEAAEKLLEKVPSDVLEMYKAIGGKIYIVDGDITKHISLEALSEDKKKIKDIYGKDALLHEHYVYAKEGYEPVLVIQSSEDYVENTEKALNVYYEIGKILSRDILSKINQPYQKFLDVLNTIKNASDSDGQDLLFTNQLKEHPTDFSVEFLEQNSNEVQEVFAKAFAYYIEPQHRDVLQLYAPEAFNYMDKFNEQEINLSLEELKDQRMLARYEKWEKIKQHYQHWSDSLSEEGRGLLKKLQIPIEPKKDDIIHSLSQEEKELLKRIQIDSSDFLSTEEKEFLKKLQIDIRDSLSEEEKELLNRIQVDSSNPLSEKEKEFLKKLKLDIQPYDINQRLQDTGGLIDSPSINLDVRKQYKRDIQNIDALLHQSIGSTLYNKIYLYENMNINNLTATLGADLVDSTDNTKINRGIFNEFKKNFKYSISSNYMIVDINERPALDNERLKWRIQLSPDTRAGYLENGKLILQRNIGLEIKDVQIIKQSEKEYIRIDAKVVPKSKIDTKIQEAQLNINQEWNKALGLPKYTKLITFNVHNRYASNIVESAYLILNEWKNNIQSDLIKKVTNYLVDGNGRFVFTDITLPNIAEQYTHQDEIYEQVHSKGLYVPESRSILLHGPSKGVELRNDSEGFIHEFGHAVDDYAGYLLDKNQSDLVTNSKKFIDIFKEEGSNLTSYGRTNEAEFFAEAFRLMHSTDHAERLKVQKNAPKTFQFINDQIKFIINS

[3] = system: Botulinum neurotoxin type F light chain protease (Clostridium botulinum); assay: Botulinum neurotoxin type F light chain protease inhibition, multiplex microsphere flow cytometry, validation set (AID 588459); settings: multiplex microsphere protease substrate cleavage assay, at 10 µM, stronger effect = higher value

Sequence of Botulinum neurotoxin type A (Clostridium botulinum) (P0DPI0 whole entry, looked up): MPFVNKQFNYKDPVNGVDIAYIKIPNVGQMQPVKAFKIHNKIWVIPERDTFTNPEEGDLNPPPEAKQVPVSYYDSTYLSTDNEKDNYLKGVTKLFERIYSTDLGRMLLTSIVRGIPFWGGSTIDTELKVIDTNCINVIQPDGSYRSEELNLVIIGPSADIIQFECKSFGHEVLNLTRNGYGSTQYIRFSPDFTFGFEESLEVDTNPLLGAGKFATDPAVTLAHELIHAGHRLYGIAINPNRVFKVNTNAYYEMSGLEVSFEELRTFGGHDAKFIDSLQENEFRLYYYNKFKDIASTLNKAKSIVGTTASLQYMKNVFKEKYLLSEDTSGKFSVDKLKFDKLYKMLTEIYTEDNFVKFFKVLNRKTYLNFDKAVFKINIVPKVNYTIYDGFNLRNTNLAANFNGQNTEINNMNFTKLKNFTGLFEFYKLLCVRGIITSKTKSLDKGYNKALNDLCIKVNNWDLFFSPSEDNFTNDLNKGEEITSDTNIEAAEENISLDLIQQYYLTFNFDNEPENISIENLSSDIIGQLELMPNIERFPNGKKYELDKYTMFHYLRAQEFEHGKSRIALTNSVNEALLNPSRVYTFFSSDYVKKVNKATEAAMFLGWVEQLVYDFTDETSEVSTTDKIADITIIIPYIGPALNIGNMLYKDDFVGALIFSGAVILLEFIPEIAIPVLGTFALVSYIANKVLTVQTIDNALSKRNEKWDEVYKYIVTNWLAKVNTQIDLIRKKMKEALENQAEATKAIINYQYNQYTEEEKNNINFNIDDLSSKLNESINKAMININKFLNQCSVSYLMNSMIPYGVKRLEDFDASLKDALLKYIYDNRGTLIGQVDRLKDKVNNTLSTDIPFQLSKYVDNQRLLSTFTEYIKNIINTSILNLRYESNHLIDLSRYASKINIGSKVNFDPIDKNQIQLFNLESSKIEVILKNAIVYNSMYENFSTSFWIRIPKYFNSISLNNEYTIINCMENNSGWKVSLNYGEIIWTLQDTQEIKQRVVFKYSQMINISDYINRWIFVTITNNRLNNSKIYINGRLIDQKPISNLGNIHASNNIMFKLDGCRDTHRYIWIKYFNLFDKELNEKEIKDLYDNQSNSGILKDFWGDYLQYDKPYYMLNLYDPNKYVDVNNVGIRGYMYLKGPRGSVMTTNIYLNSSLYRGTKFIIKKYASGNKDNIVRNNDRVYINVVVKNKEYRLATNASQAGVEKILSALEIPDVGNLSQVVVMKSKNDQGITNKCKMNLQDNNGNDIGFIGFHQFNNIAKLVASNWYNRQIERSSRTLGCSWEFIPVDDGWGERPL

## CN(C)CCCN1c2ccccc2CCc2ccc(Cl)cc21
[1]
  inhibition: -0.7%
[2]
  inhibition: -1.4%

## CC(C)NCC(O)COc1ccc(CC(N)=O)cc1 (configuration not stated)
[1]
  inhibition: -1.9%
[2]
  inhibition: -2.4%

## O=C1C=CC(=O)C(C2=C3C(=O)N(CCc4ccccc4)CC(=O)N3CCC2)=C1
[3]
  inhibition: 1.8%
[1]
  inhibition: -0.3%
[2]
  inhibition: -4.9%
